Results filed as inconclusive are left out. A call without a number means that no potency is given here. The source made the active and inactive calls. Calls follow the shape of the dose curve; as a rule, active = well fitted inhibition curve with a large enough effect; inconclusive = small, poorly fitted or top-dose-only effect; inactive = flat fitted curve, though single readings scatter.
Legend:
Experiment in all cases: qHTS profiling for inhibitors of Plasmodium falciparum proliferation (AID 504749); also: nearly all actives have a fitted effect of over 60% in size
Conditions in all cases: P. falciparum in erythrocytes, SYBR Green DNA, 72 h; series mostly up to 28.7 µM
AA1029 = tested on: AA1029
Summary of the method: (§1)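 Quantitative HTS: compounds pinned into medium, infected erythrocytes added (0.3% parasitemia, 2.5% hematocrit), 72 h culture at 37 C under 5% CO2. Saponin/Triton lysis with SYBR Green I, overnight RT, then fluorescence read.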

ATS95 = tested on: ATS95
Summary of the method: as §1

C2A = tested on: C2A
Summary of the method: as §1

CP211 = tested on: CP211
Summary of the method: as §1

CP238 = tested on: CP238
Summary of the method: as §1

CP252 = tested on: CP252
Summary of the method: as §1

CP256 = tested on: CP256
Summary of the method: as §1

CP262 = tested on: CP262
Summary of the method: as §1

CP266 = tested on: CP266
Summary of the method: as §1

CP268 = tested on: CP268
Summary of the method: as §1

CP269 = tested on: CP269
Summary of the method: as §1

CP305 = tested on: CP305
Summary of the method: as §1

CP315 = tested on: CP315
Summary of the method: as §1

CP325 = tested on: CP325
Summary of the method: as §1

CP329 = tested on: CP329
Summary of the method: as §1

DIV17 = tested on: DIV17
Summary of the method: as §1

FAB9 = tested on: FAB9
Summary of the method: as §1

ICS = tested on: ICS
Summary of the method: as §1

JCK = tested on: JCK
Summary of the method: as §1

PC26 = tested on: PC26
Summary of the method: as §1
Potency is read from the fitted curve at half-maximal effect.

| SMILES | Potency (AA1029) | Potency (ATS95) | Potency (C2A) | Potency (CP211) | Potency (CP238) | Potency (CP252) | Potency (CP256) | Potency (CP262) | Potency (CP266) | Potency (CP268) | Potency (CP269) | Potency (CP305) | Potency (CP315) | Potency (CP325) | Potency (CP329) | Potency (DIV17) | Potency (FAB9) | Potency (ICS) | Potency (JCK) | Potency (PC26) |
| --- | --- | --- | --- | --- | --- | --- | --- | --- | --- | --- | --- | --- | --- | --- | --- | --- | --- | --- | --- | --- |
| C=C1CC[C@H](O)C/C1=C/C=C1\CCC[C@]2(C)[C@@H]([C@H](C)CCCC(C)C)CC[C@@H]12 | inactive | inactive | inactive | inactive | inactive | inactive | inactive | inactive | inactive | inactive | inactive | inactive | inactive | inactive | inactive | inactive | inactive | 10 µM (active) | inactive | inactive |
| Cc1c(C(=O)O)c(O)cc2c1C(=O)c1c(O)c([C@H]3O[C@H](CO)[C@@H](O)[C@H](O)[C@H]3O)c(O)c(O)c1C2=O | inactive | inactive | inactive | inactive | inactive | inactive | inactive | inactive | inactive | inactive | inactive | inactive | inactive | inactive | inactive | inactive | inactive | inactive | inactive | inactive |

Source: PubChem BioAssay (NCATS)
